Data as given in the supplement of paper PMC11219838.
A number with no mark means an inactive call.

Test system: Meloidogyne hapla J2
Assay: proportion of mobile M. hapla J2 relative to DMSO control (fraction of DMSO control); higher = more viable, less nematicidal, active = 0.7 or less
Details: 60 µM; 5 days; temperature: 20 °C
Method in brief: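 Two biological replicates were run and averaged, each on 96-well plates in which about 25 M. hapla J2 sat in distilled water per well. Compound was pinned in to give 60 µM final and 0.6% v/v DMSO, and the sealed plates were shaken at 200 rpm and 20 °C for 5 days before 2 µL 1 M NaOH was added. Mobility was scored microscopically and divided by the mean from the plate's DMSO-only wells, of which there were eight.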

SMILES	proportion of mobile M. hapla J2
Cc1cccc(-c2nnc(SCC(=O)NC(C)c3ccccc3)o2)c1 (stereo not drawn)	0.89
CN(C)c1ccc(-c2nnc(SCc3ccccc3)o2)cc1	0.991
Cc1cc(OCc2nc(-c3ccccn3)no2)ccc1Cl	0.834
COc1ccccc1-c1nnc(SCC(=O)Nc2ccc(Br)cn2)o1	0.908
Clc1ccc(SCc2nc(-c3ccccn3)no2)cc1	0.0259 (active)
Cc1ccc(-c2nc(-c3ccncc3)no2)cc1Cl	0.852
CCCc1ccc(-c2nc(-c3cccnc3)no2)cc1	1.08
COc1ccccc1OCc1nc(-c2cccc(C)c2)no1	0.871
Cc1ccc(-c2nc(-c3ccccc3Cl)no2)c(Cl)c1	0.942
COc1ccccc1-c1nnc(SCc2ccccc2C#N)o1	0.94
Fc1ccccc1OCc1nc(-c2ccc(Cl)cc2)no1	1
COc1ccc(-c2noc(COc3ccc(F)cc3)n2)cc1	0.891
Cc1cc(C)cc(OCc2nc(-c3ccccc3Cl)no2)c1	0.978
Cc1ccc(-c2noc(CSc3nc4ccccc4[nH]3)n2)cc1	1.05
Cc1ccc(-c2noc(-c3ccc(C)cc3)n2)cc1	1.01
Brc1ccc(-c2noc(COc3ccc4c(c3)OCO4)n2)cc1	1.06
C#CCOc1ccc(-c2nc(-c3ccccc3)no2)cc1	1.06
c1ccc(-c2noc(COc3ccc4c(c3)CCCC4)n2)cc1	0.923
Cc1ccc(-c2nnc(SCC(=O)Nc3cc(C)c(C)cc3Br)o2)cc1	0.792
Cc1cc(C)cc(NC(=O)CSc2nnc(-c3ccccc3)o2)c1	1.04

SMILES	proportion of mobile M. hapla J2
COc1cccc(-c2nc(-c3ccc(C)cc3)no2)c1	0.953
Cc1cccc(-c2noc(-c3ccccc3Cl)n2)c1	0.894
Cc1cccc(-c2noc(-c3ccccc3F)n2)c1	0.874
Clc1ccccc1-c1noc(-c2ccccc2Cl)n1	1.02
CCOc1ccccc1-c1nc(-c2ccc(NC(=O)c3ccncc3)cc2)no1	0.977
Cc1cccc(OCc2nc(-c3ccncc3)no2)c1C	0.937
Cc1cccc(-c2noc(C3CCCCC3)n2)c1	1.01
Fc1cccc(-c2nc(-c3ccccc3)no2)c1	0.867
COc1ccc(-c2noc(-c3ccccc3C)n2)cc1	0.898
COc1nc(C)ccc1-c1noc(-c2ccccc2Cl)n1	1.02
CCOc1ccccc1-c1nc(-c2cccc(C)c2)no1	0.982
Clc1ccc(-c2noc(-c3cccnc3)n2)cc1	1
CCCCC(=O)Nc1ccccc1-c1nc(-c2ccccn2)no1	1.06
COc1ccc(-c2noc(-c3ccc(Cl)cc3Cl)n2)cc1	1.04
Cc1cccc(-c2noc(COc3ccc(C)c(C)c3)n2)c1	1.04
CCNC(=O)c1ccccc1-c1nc(-c2ccc(OC)cc2)no1	0.785
Cc1ccc(-c2nnc(SCC(=O)Nc3ccccc3)o2)cc1	0.996
CCOc1cc(-c2nc(-c3ccccc3C)no2)cc(OCC)c1OCC	0.821
CCSc1nnc(-c2ccc(Cl)cc2Cl)o1	0.607 (active)

Test system: Caenorhabditis elegans dauer (daf-2(e1370))
Assay: proportion of mobile C. elegans dauer larvae relative to DMSO control (fraction of DMSO control); higher = more viable, less nematicidal, active = 0.63 or less; extreme values may be limits of the assay
Details: 60 µM; 5 days; temperature: 20 °C
Method in brief: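 Synchronized C. elegans daf-2(e1370) larvae were held at 25 °C for 48 h on MYOB plates with E. coli OP50 to form dauers, and about 20 dauers were added per 96-well well in liquid NGM. Compound was pinned to 60 µM final (0.6% v/v DMSO), and sealed plates were shaken at 200 rpm for 5 days at 20 °C. The proportion of mobile worms was scored under a dissection microscope relative to DMSO controls and averaged over two biological replicates.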

SMILES	proportion of mobile C. elegans dauer larvae
Cc1cccc(-c2nnc(SCC(=O)NC(C)c3ccccc3)o2)c1 (stereo not drawn)	1
CN(C)c1ccc(-c2nnc(SCc3ccccc3)o2)cc1	1
Cc1cc(OCc2nc(-c3ccccn3)no2)ccc1Cl	1
COc1ccccc1-c1nnc(SCC(=O)Nc2ccc(Br)cn2)o1	1
Clc1ccc(SCc2nc(-c3ccccn3)no2)cc1	0.5 (active)
Cc1ccc(-c2nc(-c3ccncc3)no2)cc1Cl	1
CCCc1ccc(-c2nc(-c3cccnc3)no2)cc1	0.926
COc1ccccc1OCc1nc(-c2cccc(C)c2)no1	1
Cc1ccc(-c2nc(-c3ccccc3Cl)no2)c(Cl)c1	1
COc1ccccc1-c1nnc(SCc2ccccc2C#N)o1	1
Fc1ccccc1OCc1nc(-c2ccc(Cl)cc2)no1	1
COc1ccc(-c2noc(COc3ccc(F)cc3)n2)cc1	1
Cc1cc(C)cc(OCc2nc(-c3ccccc3Cl)no2)c1	1
Cc1ccc(-c2noc(CSc3nc4ccccc4[nH]3)n2)cc1	1
Cc1ccc(-c2noc(-c3ccc(C)cc3)n2)cc1	0.881
Brc1ccc(-c2noc(COc3ccc4c(c3)OCO4)n2)cc1	1
C#CCOc1ccc(-c2nc(-c3ccccc3)no2)cc1	1
c1ccc(-c2noc(COc3ccc4c(c3)CCCC4)n2)cc1	1
Cc1ccc(-c2nnc(SCC(=O)Nc3cc(C)c(C)cc3Br)o2)cc1	1
Cc1cc(C)cc(NC(=O)CSc2nnc(-c3ccccc3)o2)c1	1

SMILES	proportion of mobile C. elegans dauer larvae
COc1cccc(-c2nc(-c3ccc(C)cc3)no2)c1	0 (active)
Cc1cccc(-c2noc(-c3ccccc3Cl)n2)c1	1
Cc1cccc(-c2noc(-c3ccccc3F)n2)c1	1
Clc1ccccc1-c1noc(-c2ccccc2Cl)n1	1
CCOc1ccccc1-c1nc(-c2ccc(NC(=O)c3ccncc3)cc2)no1	1
Cc1cccc(OCc2nc(-c3ccncc3)no2)c1C	1
Cc1cccc(-c2noc(C3CCCCC3)n2)c1	1
Fc1cccc(-c2nc(-c3ccccc3)no2)c1	1
COc1ccc(-c2noc(-c3ccccc3C)n2)cc1	0.533 (active)
COc1nc(C)ccc1-c1noc(-c2ccccc2Cl)n1	1
CCOc1ccccc1-c1nc(-c2cccc(C)c2)no1	1
Clc1ccc(-c2noc(-c3cccnc3)n2)cc1	0.452 (active)
CCCCC(=O)Nc1ccccc1-c1nc(-c2ccccn2)no1	1
COc1ccc(-c2noc(-c3ccc(Cl)cc3Cl)n2)cc1	1
Cc1cccc(-c2noc(COc3ccc(C)c(C)c3)n2)c1	1
CCNC(=O)c1ccccc1-c1nc(-c2ccc(OC)cc2)no1	1
Cc1ccc(-c2nnc(SCC(=O)Nc3ccccc3)o2)cc1	1
CCOc1cc(-c2nc(-c3ccccc3C)no2)cc(OCC)c1OCC	1
CCSc1nnc(-c2ccc(Cl)cc2Cl)o1	0 (active)
